USP10 block: inhibitors of human USP10 deubiquitinase | purified USP10, Ub-rhodamine fluorescence, 60 min | inhibition, % at 20 µM | hit rate 1.1% among 47,000 | AID 1645856, 2021
OTUD3 block: inhibitors of human OTUD3 deubiquitinase; purified OTUD3, Ub-rhodamine fluorescence, 2 h; inhibition, % at 25 µM; hit rate 0.7% among 47,000; AID 1645858, 2021
USP7 inh: inhibitors of human USP7 deubiquitinase. inhibition, % at 20 µM. Ubiquitin carboxyl-terminal hydrolase 7 (Homo sapiens), Q93009. hit rate 0.3% among 47,000. AID 1645854, 2021. purified USP7, Ub-rhodamine cleavage fluorescence
UCHL1 inh: inhibitors of human UCHL1 deubiquitinase; Ubiquitin carboxyl-terminal hydrolase isozyme L1 (Homo sapiens), P09936; purified UCHL1, Ub-rhodamine cleavage fluorescence; inhibition, % at 20 µM; hit rate 0.2% among 47,000
Target sequence (P09936 whole entry, looked up): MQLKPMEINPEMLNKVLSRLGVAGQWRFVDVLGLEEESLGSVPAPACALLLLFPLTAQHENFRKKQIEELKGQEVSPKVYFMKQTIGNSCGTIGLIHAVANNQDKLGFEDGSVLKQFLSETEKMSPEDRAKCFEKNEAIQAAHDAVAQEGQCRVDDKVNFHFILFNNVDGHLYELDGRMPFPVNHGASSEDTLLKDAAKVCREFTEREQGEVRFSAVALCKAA
USP8 block: inhibitors of human USP8 deubiquitinase. AID 1645853, 2021. purified USP8, Ub-rhodamine cleavage fluorescence, 30 min. hit rate 4.2% among 47,000. inhibition, % at 20 µM. Ubiquitin carboxyl-terminal hydrolase 8 (Homo sapiens), P40818
Active calls of the source: *. Rows were chosen to be rich in hits. Some 5% of all compounds tested hit in one or more screens of this group. Rule as the data show it: active = inhibition above about 30%; inactive = the rest.

SMILES	USP10 block	OTUD3 block	USP7 inh	UCHL1 inh	USP8 block
COc1ccc(CCNC(=O)c2ccc3c(c2)SC2=NS(=O)(=O)CCN23)cc1	8.1	-18.7	2.7	-1.8	35.1*
COc1ccc(CCN2Cc3cc4cc(C)ccc4nc3OC2=O)cc1	3.3	-3.4	1.4	-2.2	4.7
COc1cccc(C(=O)N2CCN(c3ncnc4c3nnn4Cc3ccccc3)CC2)c1	3.5	20.2	-6.4	3.5	12.3
COc1ccc(CCC(=O)Nc2nnc(C3CC(=O)N(c4ccccc4C)C3)s2)cc1 (stereo not drawn)	1.6	5.0	5.1	3.4	-16.7
COc1ccccc1NCC(=O)N1c2ccccc2NC(=O)C1(C)C	-0.2	9.7	6.4	5.0	33.7*
COc1ccc(-c2cn3ccc4cc(OC)c(OC)cc4c3c2-c2ccc(OC)c(OC)c2)cc1	-1.7	-16.1	0.5	-1.6	30.8*
O=C(CCc1ccc(S(=O)(=O)N2CCOCC2)cc1)OCC(=O)c1ccc(-c2ccccc2)cc1	37.7*	11.0	10.4	1.2	31.4*
O=C(Cn1c(COc2ccccc2)nc2ccccc21)Nc1ccc(N2CCOCC2)cc1	23.4	5.8	10.7	2.2	33.5*
O=C(CCn1c(=O)c2sccc2n(CC(=O)OCc2ccccc2)c1=O)NCc1ccc2c(c1)OCO2	35.7*	34.9*	15.6	4.7	61.4*
O=C(NC1CCCCCC1)N1C[C@H]2C[C@H](C(=O)N3CCCC3)[C@@H](C1)O2	0.9	6.9	2.9	0.2	-189.8
O=C(Nc1ccc(-c2noc(CCc3ccccc3)n2)cc1)c1ccccc1F	10.9	5.1	9.2	5.4	7.5
O=C(c1ccc(Cl)cc1)N1CCCn2c1nc1ccccc12	1.2	-4.2	-58.3	-1.9	2.9
CC1=C[C@H]2[C@H](C(C)C)CC[C@@](C)(O)[C@H]2CC1=O	-3.5	0.1	-1.3	-2.0	0.1
O=C(Cn1cc(C(=O)C2CC2)c2ccccc21)NCCOc1ccc(Cl)cc1	1.1	13.1	10.2	0.0	31.8*
CC(=O)c1cccc(NC(=O)COC(=O)c2sc3cc(F)ccc3c2Cl)c1	30.8*	0.1	9.7	4.9	26.3
CCc1cc(=O)n(CC(=O)Nc2ccc3c(c2)OCCO3)c2c1c(C)nn2-c1ccc(C)cc1	6.5	14.5	6.1	3.7	43.6*
O=C(Nc1nccn1Cc1ccccc1)c1cc(-c2cccc(Cl)c2)on1	5.0	-31.5	2.1	4.4	79.9*
CCCc1cc(C2CCCN2C(=O)Nc2ccc(C)cc2)no1 (stereo not drawn)	2.0	4.2	-0.4	2.4	10.8
COc1cc(C2CC(=O)Nc3nc(-c4ccccc4)[nH]c(=O)c32)cc(OC)c1O (stereo not drawn)	19.4	46.6*	23.7	7.9	8.6
CC(C)CC(NC(=O)c1ccc(Cl)cc1Cl)c1nc2ccccc2[nH]1 (stereo not drawn)	12.7	-2.5	-0.8	14.0	88.6*
O=C(Cn1nc(-c2ccco2)ccc1=O)Nc1cccc(Br)c1	4.2	12.8	-0.1	4.4	1.1
CC1CCN(C(=O)c2cc(-c3cccnc3)n[nH]2)CC1	2.8	-7.8	-4.0	-0.5	-2.0
COc1cccc(NC(=O)Cn2c(COc3ccccc3)nc3ccccc32)c1	5.9	0.4	5.6	0.6	15.1
Cc1nc(C2CN(Cc3nc4ccccc4n3C)CCO2)cc(=O)[nH]1 (stereo not drawn)	3.4	7.8	4.6	0.0	31.3*
CN(C)S(=O)(=O)c1ccc(S(=O)(=O)NCCc2ccc3c(c2)OCO3)cc1	-0.7	12.3	2.3	3.8	-17.5
CC(C)NC(=O)c1cc(-c2csc(-c3cnccn3)n2)n2ccccc12	-5.5	-42.2	-9.7	-9.3	-38.6
CC(C)CCn1c(=O)c2ccccc2n2c(CCC(=O)NC3CCCCCC3)nnc12	-5.5	37.9*	-32.3	0.5	26.6
CCOC(=O)N1CCN(c2ncc(Cn3cccn3)s2)CC1	3.5	14.8	4.5	0.1	10.2
CC1=C(C)C(N(c2ccccc2)c2ccccc2)N(CCC(C)C)C1=O (stereo not drawn)	9.3	9.9	-8.4	10.2	95.1*
